In PubChem BioAssay AID1159580 (chemical genetic matrix, 2015):
Out of some 5,500 compounds screened, about 2,000 (36%) were called active. Another 18% or so got no clear call; they are omitted. No stated cut-off is given here; in the data, active means normalized growth mostly below about 0.91 (no sharp cut-off); inconclusive means no clear call, values can overlap the other calls; inactive means mostly above about 0.92. The list shows a part of the results.

Assay: chemical genetic growth profiling, strain panel (AID 1159580);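 further: tested at 20 µM; growth read once vehicle control cultures reached saturation at 30 °C; 1 = growth at the plate median or of vehicle wells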
Settings: S. cerevisiae deletion strains, growth OD

Measured: normalized growth

CC1(C)C(C(Cl)Cl)C2(Cl)C(Cl)C(Cl)C1(Cl)C2(Cl)Cl (centres undefined)
active: locus YDR137W, strain rgp1, stronger effect = lower value 0.839 | locus YHR013C, strain ard1, stronger effect = lower value 0.798 | locus YJL129C, strain trk1, stronger effect = lower value 0.841
inactive: locus YAL013W, strain DEP1, stronger effect = lower value 0.984 | locus YAL021C, strain ccr4, stronger effect = lower value 1.07 | locus YAL026C, strain drs2, stronger effect = lower value 0.996 | locus YAL030W, strain snc1, stronger effect = lower value 0.984 | locus YBL061C, strain skt5, stronger effect = lower value 0.983 | locus YBR009C, strain hhf1, stronger effect = lower value 0.976 | locus YBR021W, strain FUR4, stronger effect = lower value 0.996 | locus YBR023C, strain chs3, stronger effect = lower value 0.978 | locus YBR171W, strain sec66, stronger effect = lower value 0.978 | locus YBR229C, strain ROT2, stronger effect = lower value 0.987 | locus YBR231C, strain swc5, stronger effect = lower value 0.979 | locus YBR279W, strain paf1, stronger effect = lower value 0.992 | locus YCL011C, strain gbp2, stronger effect = lower value 0.993 | locus YCL016C, strain dcc1, stronger effect = lower value 0.979 | locus YCL029C, strain bik1, stronger effect = lower value 0.972 | locus YCL061C, strain MRC1, stronger effect = lower value 0.981 | locus YCL069W, strain vba3, stronger effect = lower value 0.993 | locus YCR088W, strain abp1, stronger effect = lower value 0.989 | locus YDL005C, strain med2, stronger effect = lower value 0.981 | locus YDL035C, strain GPR1, stronger effect = lower value 0.972 | locus YDL040C, strain nat1, stronger effect = lower value 0.984 | locus YDL074C, strain BRE1, stronger effect = lower value 1.02 | locus YDL101C, strain DUN1, stronger effect = lower value 0.991 | locus YDL134C, strain PPH21, stronger effect = lower value 0.986 | locus YDL185W, strain tfp1, stronger effect = lower value 0.989 | locus YDL192W, strain arf1, stronger effect = lower value 0.978 | locus YDR001C, strain nth1, stronger effect = lower value 0.992 | locus YDR069C, strain doa4, stronger effect = lower value 0.967 | locus YDR101C, strain arx1, stronger effect = lower value 0.99 | locus YDR150W, strain NUM1, stronger effect = lower value 0.999 | locus YDR159W, strain sac3, stronger effect = lower value 0.892 | locus YDR162C, strain NBP2, stronger effect = lower value 0.988 | locus YDR195W, strain ref2 0.997 | locus YDR297W, strain sur2, stronger effect = lower value 0.977 | locus YDR318W, strain mcm21, stronger effect = lower value 0.971 | locus YDR334W, strain swr1, stronger effect = lower value 0.997 | locus YDR335W, strain msn5, stronger effect = lower value 0.993 | locus YDR388W, stronger effect = lower value 0.959 | locus YDR392W, strain spt3, stronger effect = lower value 0.836 | locus YDR502C, strain sam2, stronger effect = lower value 0.974 | locus YEL003W, strain gim4, stronger effect = lower value 0.984 | locus YEL037C, strain rad23, stronger effect = lower value 0.995 | locus YEL061C, strain CIN8 (second series), stronger effect = lower value 0.995 | locus YEL061C, strain CIN8, stronger effect = lower value 0.994 | locus YER015W, strain faa2, stronger effect = lower value 0.979 | locus YER016W, strain bim1, stronger effect = lower value 0.984 | locus YER110C, stronger effect = lower value 0.981 | locus YER111C, strain swi4, stronger effect = lower value 1 | locus YER155C, strain BEM2 (second series), stronger effect = lower value 0.965 | locus YER155C, strain BEM2, stronger effect = lower value 0.983 | locus YER167W, strain BCK2, stronger effect = lower value 0.968 | locus YFR010W, strain ubp6, stronger effect = lower value 1 | locus YGL078C, strain dbp3, stronger effect = lower value 0.975 | locus YGL086W, strain mad1, stronger effect = lower value 0.981 | locus YGL167C, strain pmr1, stronger effect = lower value 0.973 | locus YGL173C, strain kem1, stronger effect = lower value 0.972 | locus YGL227W, strain vid30, stronger effect = lower value 0.99 | locus YGL240W, strain doc1, stronger effect = lower value 0.963 | locus YGL248W, strain PDE1, stronger effect = lower value 0.991 | locus YGL253W, strain hxk2, stronger effect = lower value 0.989 | locus YGR078C, strain PAC10, stronger effect = lower value 0.989 | locus YGR135W, strain pre9, stronger effect = lower value 0.971 | locus YGR229C, strain SMI1, stronger effect = lower value 0.962 | locus YGR252W, strain gcn5, stronger effect = lower value 0.962 | locus YHR027C, strain rpn1, stronger effect = lower value 0.977 | locus YHR030C, strain SLT2, stronger effect = lower value 0.965 | locus YHR079C, strain IRE1 (second series), stronger effect = lower value 0.965 | locus YHR094C, strain hxt1, stronger effect = lower value 0.974 | locus YHR129C, strain ARP1, stronger effect = lower value 0.996 | locus YHR142W, strain chs7, stronger effect = lower value 0.992 | locus YHR200W, strain rpn10, stronger effect = lower value 0.977 | locus YIL066C, strain RNR3, stronger effect = lower value 0.955 | locus YIL073C, strain SPO22, stronger effect = lower value 0.883 | locus YIL125W, strain kgd1, stronger effect = lower value 0.979 | locus YIR030C, strain dcg1, stronger effect = lower value 0.972 | locus YJL092W, strain hpr5, stronger effect = lower value 0.986 | locus YJL095W, strain BCK1 (second series), stronger effect = lower value 0.983 | locus YJL095W, strain BCK1, stronger effect = lower value 0.991 | locus YJL115W, strain asf1, stronger effect = lower value 0.99 | locus YJL134W, strain LCB3, stronger effect = lower value 0.986 | locus YJL154C, strain vps35, stronger effect = lower value 0.993 | locus YJL164C, strain tpk1, stronger effect = lower value 0.975 | locus YJL166W, strain qcr8, stronger effect = lower value 0.904 | locus YJL168C, strain set2, stronger effect = lower value 0.978 | locus YJL187C, strain SWE1 (second series), stronger effect = lower value 0.983 | locus YJL187C, strain SWE1, stronger effect = lower value 0.988
